# Compound activity: PubChem, several laboratories
# Compounds with a hit are over-represented: about 1.3% of the library has one in this group of screens.
# MCL1-BIM inh – inhibitors of human MCL1 binding to BIM-BH3 peptide; hit rate 0.68% among 320,000; inhibition, % at 10.9 µM; AID 2057; GST-MCL1 / FITC-Bim-BH3 fluorescence polarization; Q07820;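 active = inhibition above the mean inhibition of all tested compounds plus 3 SD, set per campaign, cut at about 40% in these data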;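 note: higher means more loss of mP so more displacement of Bim peptide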
# BCLXL inh – inhibitors of human Bcl-xL | Q07817 | GST-Bcl-xL / FITC-Bim BH3 peptide fluorescence polarization | inhibition, % at 10.9 µM | hit rate 0.7% among 320,000 | AID 2129;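 active = inhibition above the mean of all tested compounds plus 3 SD, cutoff set per campaign, cut at about 30% in these data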;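 note: inhibitors lower millipolarization by displacing the labeled peptide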
# Target sequence (Q07817 whole entry, looked up): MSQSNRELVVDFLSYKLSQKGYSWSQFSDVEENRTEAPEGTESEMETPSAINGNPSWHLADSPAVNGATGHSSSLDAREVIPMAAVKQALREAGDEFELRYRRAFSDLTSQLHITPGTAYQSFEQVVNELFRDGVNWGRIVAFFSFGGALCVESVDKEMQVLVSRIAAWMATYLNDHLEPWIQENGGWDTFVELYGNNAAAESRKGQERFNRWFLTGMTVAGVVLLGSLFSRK
# EBV gp42 inh – EBV gp42 inhibition; Q1HVG2; Fluorescence polarization binding assay, mP read-out; inhibition, % (tested at 21.74 µM); hit rate 0.42% among 220,000; AID 1085; in the data active = inhibition above about 50%
# Target sequence (Q1HVG2 whole entry, looked up): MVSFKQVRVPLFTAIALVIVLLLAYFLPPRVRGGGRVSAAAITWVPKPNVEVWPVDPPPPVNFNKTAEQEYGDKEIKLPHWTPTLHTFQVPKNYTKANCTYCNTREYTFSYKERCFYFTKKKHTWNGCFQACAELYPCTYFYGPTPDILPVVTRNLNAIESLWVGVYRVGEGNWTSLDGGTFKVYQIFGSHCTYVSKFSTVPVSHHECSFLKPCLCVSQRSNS
# MEX-5 binding – C. elegans MEX-5 TCR-2 RNA binding activity; MEX-5/FITC-TCR2 RNA binding, fluorescence polarization; active compounds read low; Q9XUB2; activity score (negative = inhibition of binding), % at 10 µM; hit rate 0.38% among 300,000;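 active = inhibition past about -25% in most replicates, and total fluorescence under double the plate's negative control median, limit read from the data; inconclusive = replicates evenly split on the limit, or fluorescence at least double controls; inactive = too little inhibition in most replicates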
# GLD-1 RNA inh – GLD-1-TGE RNA interaction inhibition (C. elegans); purified GLD-1 + fluorescein TGE RNA, fluorescence polarization; hit rate 0.44% among 320,000; Q17339; inhibition, % at 5.96 µM;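 active = percent inhibition above a per-plate cutoff, the plate mean of test compounds plus 3 SD, cut at about 30% in these data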
# Bcl-xL conf – Bcl-xL (human) inhibition, MCL1 counter-screen confirmation | GST-Bcl-xL / FITC-Bim BH3 peptide FP binding | shares compounds with MCL1-BIM inh | inhibition, % at 10.9 µM | AID 2166 | hit rate 54% among 1,700;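 active = inhibition above a cutoff equal to the mean inhibition of all tested compounds plus 3 SD, cut at about 30% in these data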
# MCL1 BIM confirm – confirmation of human MCL1 and BIM-BH3 interaction inhibitors; shares compounds with MCL1-BIM inh; GST-MCL1 / FITC-Bim-BH3 fluorescence polarization; inhibition, % at 10.9 µM; hit rate 61% among 1,700; AID 2168;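 active = inhibition above the average of all tested compounds plus 3 SD, cut at about 40% in these data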
# A number is an active result; i = inactive; ? = inconclusive; nt = no result shown; + = active, no number.
SMILES,MCL1-BIM inh,BCLXL inh,EBV gp42 inh,MEX-5 binding,GLD-1 RNA inh,Bcl-xL conf,MCL1 BIM confirm
O=S(=O)(Cc1noc(-c2ccc(Cl)cc2)n1)Cc1ccco1,i,i,i,i,i,nt,nt
CCCN1CCCc2cc(CN)ccc21,127,108,79,-60,46,nt,nt
Cc1cc(-n2c(=O)c(C#N)cc3c(=O)n4ccccc4nc32)no1,56,43,i,i,i,45,58
CC1(O)C(=O)C=C2C=C(c3ccc(C#N)cc3)OC=C2C1=O (centres undefined),47,i,nt,i,i,i,40
CC(C)(C)c1cc(C(=O)O)n[nH]1,48,i,i,i,i,i,i
CCOC(=O)/C(=N\Nc1cc(Cl)ccc1Cl)N1CCOCC1,i,i,i,i,i,nt,nt
COC(=O)c1ccc(C(=O)Nc2ccc(N)cc2N)cc1,77,76,i,i,i,i,i
COC1CCN(Cc2c(C(=O)N3CCN(C4CCCCC4)CC3)nc3ccccn23)CC1,49,43,nt,i,i,i,i
O=C(CSc1n[nH]c(=O)[nH]c1=O)Nc1cccc(S(=O)(=O)N2CCOCC2)c1,i,i,i,i,i,nt,nt
COc1ccc2c(c1)c1nc3ccccc3nc1n2Cc1ccc(OC)c(OC)c1,55,50,59,-26,52,60,62
Cc1ccc(OCC(=O)c2c(N)n(C)c(=O)n(C)c2=O)c([N+](=O)[O-])n1,72,36,nt,nt,i,i,59
CC(=O)Nc1cccc(C2=CC(c3ccco3)n3ncnc3N2)c1 (centres undefined),123,116,130,-87,69,141,177
CC1CCN(S(=O)(=O)c2ccc(C(=O)N3CCOCC3)cc2)CC1,i,i,nt,i,i,nt,nt
O=C(O)CSc1nc2sc3c(c2c(=O)n1Cc1ccccc1)CCCCC3,i,i,nt,i,i,nt,nt
CC(C)OCCCn1c(=NC(=O)c2cccs2)c(C#N)cc2c(=O)n3ccccc3nc21,114,106,i,?,58,i,i
CCOc1ccc(N2C(=O)C3Sc4[nH]c(=O)sc4C(/C=C/c4ccccc4)C3C2=O)cc1 (centres undefined),42,57,i,i,42,i,i
Oc1cccc(C=NCc2ccccc2)c1O,64,i,i,i,i,32,65
CC1CN(C(=S)Nc2ccc(SC(F)F)cc2)CC(C)O1 (centres undefined),i,i,nt,i,i,nt,nt
Cc1cc2ncn(-c3ncccc3[N+](=O)[O-])c2cc1C,102,85,nt,i,80,i,i
O=Cc1ccc2noc(-c3ccc(F)cc3)c2c1,106,101,151,?,103,123,163
COc1ccc(/C=C/c2nc3ccccc3n2Cc2ccc(OC)c(OC)c2)cc1,i,i,i,i,i,nt,nt
O=C(NNc1c2ccccc2nc2ccccc12)C12CC3CC(CC(C3)C1)C2,i,i,i,i,i,nt,nt
COc1c(-c2ccc(O)cc2)oc2cc(O)cc(O)c2c1=O,43,i,i,nt,i,i,86
CC(C)N(Cc1nccn1C)C(=O)CC1C(=O)NCCN1Cc1ccc(F)cc1 (centres undefined),i,i,nt,nt,i,nt,nt
CCSc1nc2nc(C)cc(C)n2n1,i,i,i,i,i,nt,nt
SMILES,MCL1-BIM inh,BCLXL inh,EBV gp42 inh,MEX-5 binding,GLD-1 RNA inh,Bcl-xL conf,MCL1 BIM confirm
Cc1nnsc1C(=O)N/N=C/c1ccc2ccccc2c1O,84,75,i,i,i,nt,nt
COC(=O)CSc1nc(NC(C)(C)C)nc(N(C)C)n1,i,i,i,i,i,nt,nt
Cc1ccc(C)c2[nH]c(=O)c(CN(Cc3ccco3)C(=S)NCC3CCCO3)cc12 (centres undefined),i,i,i,i,i,nt,nt
Cc1c(Br)c(C(F)(F)F)nn1CC(=O)NCc1ccccc1,i,i,i,i,i,nt,nt
COc1cc(C2c3sc(=O)[nH]c3SC3C(=O)N(c4ccc(Br)cc4)C(=O)C32)ccc1O (centres undefined),i,i,i,i,i,nt,nt
Cc1cc(=O)oc2c(CN3CCCC3)c(O)c(Cl)cc12,i,i,nt,i,i,nt,nt
O=C(O)c1cc(O)c2c(c1)C(=O)c1cccc(O)c1C2=O,147,114,i,-28,89,118,144
CCOC(=O)C1CCN(C(=O)c2ccc3c(c2)NC(=O)/C(=C/c2ccccc2)S3)CC1,i,i,nt,i,i,nt,nt
CCN(CC(=O)Nc1c(F)cccc1F)C(=O)C1CCN(S(=O)(=O)c2ccc(C)cc2C)CC1,i,i,nt,i,i,nt,nt
Nc1nc(SCC(=O)O)[nH]c(=O)c1NC(=O)c1ccco1,55,41,nt,i,i,i,i
CCOc1ccc(NCC(=O)N/N=C/C=C/c2ccccc2)cc1,i,i,i,i,i,nt,nt
O=[N+]([O-])c1cccnc1-n1cnc2ccccc21,i,i,i,i,i,nt,nt
O=C(CC(=O)Nc1ccc(Cl)cc1)N/N=C\c1cccc(F)c1,i,i,nt,i,i,nt,nt
CC(=O)c1ccc(-n2c(-c3cc(-c4ccco4)[nH]n3)n[nH]c2=S)cc1,i,i,i,i,i,nt,nt
CNc1cccccc1=S,78,54,i,i,i,i,i
O=C1NC(=O)C(c2ccccc2[N+](=O)[O-])=C1Nc1ccc(O)c(Cl)c1,50,i,nt,i,i,i,i
CC1CCN(C(=O)Cn2nnc(-c3ccccc3)n2)CC1,45,i,nt,i,i,i,i
CC(=O)c1cccc(NC(=S)N2CCN(c3ccccn3)CC2)c1,i,i,nt,i,i,nt,nt
O=C(CNC(=S)N(Cc1ccccc1)Cc1cccnc1)NC1CCCCC1,i,i,i,i,i,nt,nt
CCOC(=O)C1CCN(C(=O)c2cc3c(=O)n4ccccc4nc3n2C)CC1,85,67,i,i,i,i,i
Cc1ccc2c(c1)-c1ccccc1S(=O)(=O)N2,i,i,nt,i,i,nt,nt
Cc1ccc(C(=O)NCc2ccc(Cl)cc2)cc1S(=O)(=O)N1CCCCC1,i,i,nt,nt,i,nt,nt
N#C/C(=C\c1ccco1)c1nc2ccccc2s1,75,79,i,i,55,i,i
CCN(C(=O)COC(=O)c1ccc2c(c1)OCO2)c1ccc(F)cc1,nt,nt,nt,nt,i,nt,nt
COc1ccc(NC(=O)c2c3c(nc4ccccc24)CCC3)cc1S(=O)(=O)N1CCOCC1,50,i,i,i,i,i,45
O=C(NNC(=S)NC(=O)c1ccccc1[N+](=O)[O-])c1ccccc1O,i,i,i,?,i,nt,nt
CC(Sc1nc(C2CC2)n(-c2ccccc2)n1)C(=O)c1c(N)n(C)c(=O)n(C)c1=O (centres undefined),i,i,nt,i,i,nt,nt
